Measurements: PubChem BioAssay AID1159580 (chemical genetic matrix, 2015)
Several values for one entry are separate records, joined by “and”; a condition that tells them apart may be missing. Equal values may be shown once. Hit rate of the full screen: of about 5,500 compounds, about 2,000 (36%) were called active. About 18% were inconclusive and are not listed. Some of the results follow. A number with no mark means an inactive call. No stated cut-off is given here; in the data, active means normalized growth mostly below about 0.91 (no sharp cut-off); inconclusive means no clear call, values can overlap the other calls; inactive means mostly above about 0.92.

Assay: chemical genetic growth profiling, strain panel (AID 1159580);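 further: tested at 20 µM; growth read once vehicle control cultures reached saturation at 30 °C; 1 = growth at the plate median or of vehicle wells; lower values mean less growth of the strain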
Details: S. cerevisiae deletion strains, growth OD

O=c1cc(-c2cc(O)c(O)c(O)c2)oc2cc(O)cc(O)c12
normalized growth (locus YAL013W, strain DEP1, hits give low values): 0.997 | normalized growth (locus YAL021C, strain ccr4, hits give low values): 0.901 (active) | normalized growth (locus YAL026C, strain drs2, hits give low values): 0.927 | normalized growth (locus YAL030W, strain snc1, hits give low values): 1.01 | normalized growth (locus YBL061C, strain skt5, hits give low values): 0.942 | normalized growth (locus YBR009C, strain hhf1, hits give low values): 0.95 | normalized growth (locus YBR021W, strain FUR4, hits give low values): 1.07 | normalized growth (locus YBR023C, strain chs3, hits give low values): 0.897 (active) | normalized growth (locus YBR171W, strain sec66, hits give low values): 1 | normalized growth (locus YBR229C, strain ROT2, hits give low values): 0.988 | normalized growth (locus YBR231C, strain swc5, hits give low values): 0.909 (active) | normalized growth (locus YBR279W, strain paf1, hits give low values): 0.935 | normalized growth (locus YCL011C, strain gbp2, hits give low values): 0.946 | normalized growth (locus YCL016C, strain dcc1, hits give low values): 0.94 | normalized growth (locus YCL029C, strain bik1, hits give low values): 0.988 | normalized growth (locus YCL061C, strain MRC1, hits give low values): 0.942 | normalized growth (locus YCL069W, strain vba3, hits give low values): 0.997 | normalized growth (locus YCR088W, strain abp1, hits give low values): 0.995 | normalized growth (locus YDL005C, strain med2, hits give low values): 1.02 | normalized growth (locus YDL035C, strain GPR1, hits give low values): 0.992 | normalized growth (locus YDL040C, strain nat1, hits give low values): 1.04 | normalized growth (locus YDL074C, strain BRE1, hits give low values): 0.957 | normalized growth (locus YDL101C, strain DUN1, hits give low values): 1.01 | normalized growth (locus YDL134C, strain PPH21, hits give low values): 1.05 | normalized growth (locus YDL185W, strain tfp1, hits give low values): 0.941 | normalized growth (locus YDL192W, strain arf1, hits give low values): 0.971 | normalized growth (locus YDR001C, strain nth1, hits give low values): 1.01 | normalized growth (locus YDR069C, strain doa4, hits give low values): 0.855 (active) | normalized growth (locus YDR101C, strain arx1, hits give low values): 1.01 | normalized growth (locus YDR137W, strain rgp1, hits give low values): 0.992 | normalized growth (locus YDR159W, strain sac3, hits give low values): 1.05 | normalized growth (locus YDR162C, strain NBP2, hits give low values): 1.03 | normalized growth (locus YDR195W, strain ref2): 1.05 | normalized growth (locus YDR297W, strain sur2, hits give low values): 0.971 | normalized growth (locus YDR318W, strain mcm21, hits give low values): 0.995 | normalized growth (locus YDR334W, strain swr1, hits give low values): 0.978 | normalized growth (locus YDR335W, strain msn5, hits give low values): 0.986 | normalized growth (locus YDR388W, hits give low values): 0.996 | normalized growth (locus YDR392W, strain spt3, hits give low values): 0.893 | normalized growth (locus YDR502C, strain sam2, hits give low values): 0.984 | normalized growth (locus YEL003W, strain gim4, hits give low values): 0.957 | normalized growth (locus YEL037C, strain rad23, hits give low values): 0.979 | normalized growth (locus YEL061C, strain CIN8 (second series), hits give low values): 1 | normalized growth (locus YEL061C, strain CIN8, hits give low values): 1 | normalized growth (locus YER015W, strain faa2, hits give low values): 0.984 | normalized growth (locus YER016W, strain bim1, hits give low values): 1 | normalized growth (locus YER110C, hits give low values): 0.996 | normalized growth (locus YER111C, strain swi4, hits give low values): 0.965 | normalized growth (locus YER155C, strain BEM2 (second series), hits give low values): 0.938 | normalized growth (locus YER155C, strain BEM2, hits give low values): 1.03 | normalized growth (locus YER167W, strain BCK2, hits give low values): 1.01 | normalized growth (locus YFR010W, strain ubp6, hits give low values): 0.942 | normalized growth (locus YGL078C, strain dbp3, hits give low values): 0.979 | normalized growth (locus YGL086W, strain mad1, hits give low values): 1.01 | normalized growth (locus YGL167C, strain pmr1, hits give low values): 0.988 | normalized growth (locus YGL173C, strain kem1, hits give low values): 0.967 | normalized growth (locus YGL227W, strain vid30, hits give low values): 1.01 | normalized growth (locus YGL240W, strain doc1, hits give low values): 1.02 | normalized growth (locus YGL248W, strain PDE1, hits give low values): 1.01 | normalized growth (locus YGL253W, strain hxk2, hits give low values): 0.948 | normalized growth (locus YGR135W, strain pre9, hits give low values): 0.96 | normalized growth (locus YGR252W, strain gcn5, hits give low values): 1 | normalized growth (locus YHR013C, strain ard1, hits give low values): 0.904 | normalized growth (locus YHR027C, strain rpn1, hits give low values): 0.978 | normalized growth (locus YHR030C, strain SLT2, hits give low values): 0.989 and 1.07 | normalized growth (locus YHR079C, strain IRE1 (second series), hits give low values): 1.02 | normalized growth (locus YHR079C, strain IRE1, hits give low values): 1.06 | normalized growth (locus YHR094C, strain hxt1, hits give low values): 1.02 | normalized growth (locus YHR129C, strain ARP1, hits give low values): 0.986 | normalized growth (locus YHR142W, strain chs7, hits give low values): 0.911 | normalized growth (locus YHR200W, strain rpn10, hits give low values): 0.97 | normalized growth (locus YIL066C, strain RNR3, hits give low values): 0.989 | normalized growth (locus YIL073C, strain SPO22, hits give low values): 0.964 | normalized growth (locus YIL125W, strain kgd1, hits give low values): 0.985 | normalized growth (locus YIR030C, strain dcg1, hits give low values): 1 | normalized growth (locus YJL092W, strain hpr5, hits give low values): 0.996 | normalized growth (locus YJL095W, strain BCK1 (second series), hits give low values): 0.95 | normalized growth (locus YJL095W, strain BCK1, hits give low values): 0.973 and 1.01 | normalized growth (locus YJL115W, strain asf1, hits give low values): 1.01 | normalized growth (locus YJL129C, strain trk1, hits give low values): 0.991 | normalized growth (locus YJL134W, strain LCB3, hits give low values): 0.994 | normalized growth (locus YJL154C, strain vps35, hits give low values): 1.02 | normalized growth (locus YJL164C, strain tpk1, hits give low values): 0.954 | normalized growth (locus YJL166W, strain qcr8, hits give low values): 0.957 | normalized growth (locus YJL168C, strain set2, hits give low values): 0.998 | normalized growth (locus YJL187C, strain SWE1 (second series), hits give low values): 0.974 | normalized growth (locus YJL187C, strain SWE1, hits give low values): 0.986 | normalized growth (locus YJR043C, strain POL32, hits give low values): 1 | normalized growth (locus YJR066W, strain TOR1, hits give low values): 0.981
